This note sets out measurements from PubChem BioAssay (NCI).

Compounds without any hit were thinned out: in the full panel of roughly 83,000, 20% have a hit.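 Percent growth is the endpoint: 0 to 100 indicates growth inhibition (40 means 60% inhibition), 0 means no net growth, and negative values indicate cell death.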 Unmarked numbers belong to inactive results. The source made the active and inactive calls. The calls were made as follows: active = growth percent below 10; inactive = the rest.

One experiment concerns OVCAR-4 ovarian. The experiment can be described thus: NCI-60 one-dose screen, 48 h (100 = growth as untreated, 0 = no growth, -100 = all killed). The conditions noted are these: 10 µM unless noted.
Take `CN1CCc2c(sc3ncnc(N/N=C/c4cccc(Cl)c4Cl)c23)C1`: the growth is -24.8% (active).

`COc1ccc2[nH]c(O)c(N=Nc3nc(-c4ccccc4)cs3)c2c1`: the growth is -7.14% (active). With `COc1ccc(N=Nc2c(N)nn3c(N)c(C#N)c(-c4ccc(F)cc4)nc23)cc1`, the growth is 50.9%. On to `C=CCSc1nnc(-c2ccc(-c3nc4ccccc4[nH]3)cc2)o1`, for which the growth was 46.1%. On to `Cc1oc(-c2ccccc2)nc1CN[C@@H]1C[C@@H]2C[C@H]([C@H]1C)C2(C)C`, for which the growth is 74.5%. With `COc1ccc(NC2=C(I)C(=O)C(C)=C(C)C2=O)cc1`, the growth is -84.6% (active).

A further experiment concerns SK-OV-3 ovarian. The description is as above. The conditions noted are these: 10 µM unless noted.
As for `O=C(Nc1nc2ccccc2s1)Nc1ccccc1Cl`, the growth was 49.2%. Take `Cc1ccc(C(=O)Nc2cc(-n3ccnc3C)cc(C(F)(F)F)c2)cc1C#Cc1cnc2cccnn12`: the growth was -0.287% (active).

Regarding `O=C(c1ccc(O)cc1)C1[C@H](c2ccc(Cl)cc2)[C@@H](c2ccccc2)NC12C(=O)Nc1ccccc12` (some centres undefined), the growth was 43.7%. As for `COc1ccc(-c2nc3ccc(-c4nnc(SCC(=O)Nc5ccc(/C(C)=N\O)cc5)o4)cc3[nH]2)cc1`, the growth is 80.1%. Consider `C[C@H]1[C@@H](CC(=O)N[C@@H](Cc2coc3ccccc23)B(O)O)O[C@@H]2OC3(C)CC[C@H]4[C@H](C)CC[C@@H]1[C@@]24O3`, for which the growth is 58.8%. As for `Cc1cc(C(NC(=O)C2CC3(CC(Nc4cccc5c4C(=O)N(C4CCC(=O)NC4=O)C5=O)C3)C2)c2ccc3c(c2)OC(F)(F)O3)c(O)c2ncccc12` (centres undefined), the growth was -4.52% (active). `NC(=O)c1ccc(-c2ccc3ncnc(N4CCc5cc(F)c(Cl)cc54)c3c2)cn1`: the growth is 101%.

Regarding `CCN1C(=O)N(CC)C2NNC(Sc3c(C(=O)O)c4ccccc4n(CCC(C)C)c3=O)=NC21` (centres undefined), the growth was 35.8%. `COc1ccc2[nH]c(O)c(N=Nc3nc(-c4ccc(Cl)cc4)cs3)c2c1`: the growth was -38.4% (active).

On to `CC[C@]12C=CCN3CC[C@@]4(c5ccc(OC)cc5N(C)[C@H]4[C@@](O)(C(=O)OC)[C@@H]1OC(=O)CCCC[P+](c1ccc(F)cc1)(c1ccc(F)cc1)c1ccc(F)cc1)[C@@H]32`, for which the growth is 41.4%.

On to `COc1cccc(/C=C/c2nc3ccccc3c(=O)n2CC(=O)Nc2ccccc2)c1`, for which the growth was 54.2%. In the case of `O=C(c1ccc(Cl)cc1)C1[C@H](c2ccccc2Cl)[C@@H](c2ccccc2)NC12C(=O)Nc1ccc(Br)cc12` (some centres undefined), the growth is -7.68% (active). Regarding `O=C(CSc1nnc(-c2ccc(-c3nc4ccc(Cl)cc4[nH]3)cc2)o1)Nc1ccc(Cl)cc1`, the growth was 81.1%. On to `N#Cc1c(NC(=O)N2CCOCC2)n(-c2ccc(OC(F)(F)F)cc2)c2cc(F)ccc12`, for which the growth is 120%. With `O=C(N/N=C/c1ccc(Cl)o1)c1[nH]c2ccc(Br)cc2c1-c1ccccc1`, the growth was 4.66% (active). `CC1=C(C(=O)OCc2ccccc2)C(c2cccc3ccccc23)n2c(nc3ccccc32)N1` (centres undefined): the growth was 25.2%. For `CC1=NN(C2=NC(=O)C(CC(=O)Nc3ccccc3C(F)(F)F)S2)C(c2ccc(N(C)C)cc2)C1` (centres undefined), the growth was 80.6%.

On to `CN1C(=O)C2(C(C#N)=C(c3ccc(Cl)cc3)Nc3c2c(-c2ccccc2)nn3-c2ccccc2)c2ccccc21` (centres undefined), for which the growth was 99.2%.

As to `O=[N+]([O-])c1cccc(-c2nnc3c(/C=C/c4ccc(F)cc4)nc4ccccc4n23)c1`, the growth is 101%. For `COC(=O)c1cc(C(C)=O)n2c3ccccc3c3ccccc3c12`, the growth is 99.3%. In the case of `CCCCCCCOc1ccc(S(=O)(=O)Nc2ccc(C)c(F)c2C(=O)O)cc1`, the growth was 104%. For the compound `COc1ccc2[nH]cc(-c3cc4nc(-c5cn(C)c6ncc(Br)cc56)cc(N)n4n3)c2c1`, the growth is -42.6% (active). Same read-out and setting: under `COc1ccc2c(c1)N=c1c-2cc2c(O)[nH]c(=S)n2c1=O` stands 53.3%; under `CC(C)C[C@H](NC(=O)[C@@H]1CCCCCCCCCCC(=O)N[C@@H](CC(=O)N2CCC[C@@H]2C2CCCC2)C(=O)N1)B(O)O`, -7.33% (active).

Take `O=C1NC(=S)/C(=C/c2cn(-c3ccccc3)nc2-c2ccccc2)S1`: the growth is 35.5%. For the compound `CN(C)C(=O)c1cc(-c2ccc3ncnc(N4CCc5cc(F)c(Cl)cc54)c3c2)cnc1N`, the growth was -32.8% (active).

As to `N#C/C(=C/c1ccc(Cl)cc1)c1nnc(NC(=O)c2ccc(-n3c(=O)[nH]c4ccccc4c3=O)cc2)s1`, the growth was 85%.

As to `COc1c(B(O)O)cc(F)cc1-c1nc2c(F)cc3[nH]ncc3c2c2c1CCCC2`, the growth was 25.1%. Same read-out and setting: under `O=C(CSc1nc2sc3c(c2c(=O)n1-c1ccc(Cl)cc1)CCCC3)NNC(=O)c1ccc(Br)cc1` stands 80.8%; under `CN(C)c1ccc(/C=C/c2n(Cc3ccc4ccccc4c3)c3ccccc3[n+]2Cc2ccc3ccccc3c2)cc1`, -80.3% (active); under `COc1ccc2[nH]c(=O)cc(-n3ncc(C(=O)/C=C/c4cc(OC)c(OC)c(OC)c4)c3C)c2c1`, 6.3% (active). Take `COc1ccc(C(=O)C[n+]2cccc3c4ccccc4ccc32)cc1`: the growth is 50.1%. Consider `CN1CCc2c(sc3ncnc(N/N=C/c4cccc(Cl)c4Cl)c23)C1`, for which the growth is 90.6%. For `COc1ccc2[nH]c(O)c(N=Nc3nc(-c4ccccc4)cs3)c2c1`, the growth is -17.4% (active). In the case of `COc1ccc(N=Nc2c(N)nn3c(N)c(C#N)c(-c4ccc(F)cc4)nc23)cc1`, the growth is 43.1%.

As to `C=CCSc1nnc(-c2ccc(-c3nc4ccccc4[nH]3)cc2)o1`, the growth was 96.1%. Consider `Cc1oc(-c2ccccc2)nc1CN[C@@H]1C[C@@H]2C[C@H]([C@H]1C)C2(C)C`, for which the growth was 73.5%. Regarding `COc1ccc(NC2=C(I)C(=O)C(C)=C(C)C2=O)cc1`, the growth is 91.8%.
